Measured values reported in PubChem BioAssay (NCI).
This is part of a sample that, as a whole, favours compounds with a hit. Of some 83,000 tested, about 20% had one in any assay.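 Compound tested at a single concentration for 48 hours in 96-well plates; a percent growth value below 10 was scored as active.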 Unmarked numbers belong to inactive results. Calls of active or inactive are those of the source.

Assays:
Test in all cases: NCI-60 one-dose screen, 48 h (100 = growth as untreated, 0 = no growth, -100 = all killed)
Settings in all cases: 10 µM unless noted
HCT-15 colon = test system: HCT-15 colon
HT29 colon = test system: HT29 colon
SNB-75 CNS = test system: SNB-75 CNS
SNB-19 CNS = test system: SNB-19 CNS
U251 CNS = test system: U251 CNS
PC-3 prostate = test system: PC-3 prostate
UACC-62 melanoma = test system: UACC-62 melanoma
LOX IMVI melanoma = test system: LOX IMVI melanoma
SK-MEL-28 melanoma = test system: SK-MEL-28 melanoma
SK-MEL-2 melanoma = test system: SK-MEL-2 melanoma
EKVX NSCLC = test system: EKVX NSCLC
SN12C renal = test system: SN12C renal
UO-31 renal = test system: UO-31 renal
TK-10 renal = test system: TK-10 renal
ACHN renal = test system: ACHN renal
CAKI-1 renal = test system: CAKI-1 renal
CCRF-CEM leukemia = test system: CCRF-CEM leukemia
MOLT-4 leukemia = test system: MOLT-4 leukemia
A498 renal = test system: A498 renal

Row | Structure (SMILES) | growth (HCT-15 colon) | growth (HT29 colon) | growth (SNB-75 CNS) | growth (SNB-19 CNS) | growth (U251 CNS) | growth (PC-3 prostate) | growth (UACC-62 melanoma) | growth (LOX IMVI melanoma) | growth (SK-MEL-28 melanoma) | growth (SK-MEL-2 melanoma) | growth (EKVX NSCLC) | growth (SN12C renal) | growth (UO-31 renal) | growth (TK-10 renal) | growth (ACHN renal) | growth (CAKI-1 renal) | growth (CCRF-CEM leukemia) | growth (MOLT-4 leukemia) | growth (A498 renal)
1 | Nc1nc2ccc3[nH]ncc3c2c2c1CCCC2 | 3.93% (active) | 5.02% (active) | -46.9% (active) | 8.98% (active) | 8.3% (active) | 3.35% (active) | 10.9% | -9.24% (active) | 9.47% (active) | -7.53% (active) | -4.32% (active) | 11.3% | 5.99% (active) | 4.7% (active) | 3.71% (active) | 6.67% (active) | 0.983% (active) | -2.01% (active) | –
2 | O=C1c2ccccc2OC=C(c2ccccc2)N1CCCCNc1ccc(S(=O)(=O)Nc2ncccn2)cc1 | 96.1% | 100% | 80% | 101% | 91.1% | 76.4% | 86.8% | 92.7% | 108% | 99.1% | 90% | 99.1% | 85.7% | 96.6% | 100% | – | 75.6% | 85.3% | 80.2%
3 | Cc1ncc(C(=O)Nc2ccc(CN3CCN(C)CC3)c(C(F)(F)F)c2)cc1C#Cc1cnc2cccnn12 | 4.12% (active) | 0.719% (active) | -71.7% (active) | 7.27% (active) | 7.52% (active) | 5.7% (active) | -16.9% (active) | -18.3% (active) | -14.4% (active) | -55.4% (active) | -3.95% (active) | 0.116% (active) | 1.45% (active) | -3.71% (active) | -1.57% (active) | -16.7% (active) | 5.77% (active) | -0.188% (active) | –
4 | COc1cc2c(cc1-c1c(C)noc1C)ncc1nc(C3CCCC3)n([C@H](C)COC(F)F)c12 | 16.8% | 18.3% | 37.4% | 49.5% | 39.7% | 31.8% | 20.7% | 13.2% | 53.8% | 67.8% | 44.2% | 57.3% | -30% (active) | 30.6% | 32.9% | 18.7% | 48.7% | 42.3% | -27.3% (active)
5 | Cc1cc(N2CCN(C)CC2)nc(NC2CCCC(Nc3ccnc4cc(Cl)ccc34)C2)n1 (stereo unspecified) | -35.7% (active) | -53.1% (active) | -25.6% (active) | 9.07% (active) | -51.4% (active) | 8.55% (active) | -90.7% (active) | -81.8% (active) | -75.8% (active) | -66.7% (active) | 34.4% | -21% (active) | -100% (active) | -75.8% (active) | -88.6% (active) | – | -26% (active) | 1.05% (active) | 54.5%
6 | c1ccc(CCNc2ncnc3[nH]ncc23)cc1 | 105% | 94% | 92.6% | 105% | 94.1% | 67% | 86.4% | 89.1% | 114% | 127% | 58.3% | 92.7% | 62.1% | 110% | 89.2% | 90.4% | 95.1% | 124% | 104%
7 | Clc1ccc2c(NCCCCNc3nc(N4CCCCC4)nc4ccccc34)ccnc2c1 | -38.2% (active) | -14.2% (active) | -59.5% (active) | 18.6% | -32.9% (active) | 25.6% | -86.9% (active) | -73.8% (active) | -71.1% (active) | -65.9% (active) | 38.9% | 20.3% | -55.6% (active) | -59.5% (active) | -43.7% (active) | – | -22.9% (active) | 1.5% (active) | 41.1%
8 | Cc1cc(N2CCCCC2)nc(NC2CCCC(Nc3ccnc4cc(Cl)ccc34)C2)n1 (stereo unspecified) | -67.6% (active) | -59.9% (active) | -80.9% (active) | -20.7% (active) | -97.4% (active) | -72.8% (active) | -86.2% (active) | -84.9% (active) | -84% (active) | -77% (active) | 7.48% (active) | -74.9% (active) | -99% (active) | -61.8% (active) | -86.2% (active) | – | -17.8% (active) | -28.2% (active) | -29% (active)
9 | O=C(/C=C/C=C/c1ccc2c(c1)OCO2)N/N=C\c1ccc(O)cc1O | 17% | 48.1% | 64% | 49.3% | 31.3% | 38% | 14.3% | 9.69% (active) | 42.1% | 52.8% | 20.2% | 32.8% | 11.4% | 31% | 14.4% | 9.65% (active) | 18% | 13.3% | –
10 | COc1ccc(-c2cc(-c3ccc(Nc4ccnc5cc(Cl)ccc45)cc3)nc(N3CCOCC3)n2)cc1 | 20.7% | 8.19% (active) | -14.8% (active) | 28.2% | -37.7% (active) | 46.9% | 14.9% | -58.6% (active) | 5.53% (active) | 90.3% | 90.4% | 49.2% | 87.8% | 9.38% (active) | 80.7% | – | 3.53% (active) | 23.9% | 86.6%
11 | CN(Cc1cc(Cl)cc(Cl)c1O)Cc1cc(Cl)cc(Cl)c1O | 40.5% | 94.1% | 75.5% | 73.3% | 58.6% | 80.9% | 64.8% | 57.7% | 86.9% | 93.5% | 83.6% | 71.1% | 46.2% | 61.4% | 52.8% | 42.9% | 48.7% | 47.7% | 89.6%
12 | CSc1ccc(SC2c3ccc(C)cc3Oc3nc(N)c(C#N)c(N)c32)cc1 (stereo unspecified) | -74.3% (active) | -65.1% (active) | -36.4% (active) | -96% (active) | -90.8% (active) | -76.2% (active) | -75.1% (active) | -92.6% (active) | -86.7% (active) | -58.9% (active) | -48.6% (active) | -98% (active) | -99.2% (active) | -97% (active) | -96.6% (active) | – | -37% (active) | -17.9% (active) | 4.22% (active)
13 | Clc1ccc2nc3nc4ccc[nH]c4cc3c2c1 | 69.3% | 83.8% | 88.8% | 89% | 82.8% | 75.1% | 80.4% | 91.9% | 111% | 88.5% | 68.2% | 90.8% | 78.4% | 43.1% | 85.9% | – | 71.4% | 80.5% | 109%
14 | CCCOc1ccc2nc(NC(=O)OC)[nH]c2c1 | 12.4% | 0.423% (active) | 46.1% | 34% | 12.7% | 19.7% | 22.3% | 24.4% | 66.5% | -1.33% (active) | 57.1% | 23.2% | 37.5% | 35.7% | 31.5% | 51.7% | 7.62% (active) | 17.7% | 9.31% (active)
15 | CCCCCC(=O)Oc1ccc(/C(=C(\C)c2ccc(OC)cc2)c2ccc(OCCN3CCCCC3)cc2)cc1 | 9.94% (active) | 8.71% (active) | 64% | 74.4% | 45.4% | 51.1% | 6.92% (active) | 33.5% | 27.6% | 64.7% | 58.5% | 73.8% | – | 92.7% | 74.4% | – | 56.7% | 25.1% | 92.3%
16 | NC1=C(Cl)C(=O)c2ccc(S(N)(=O)=O)cc2C1=O | -58.2% (active) | -50.3% (active) | -100% (active) | -73% (active) | -90.7% (active) | 1.22% (active) | -88% (active) | -85.1% (active) | -84.9% (active) | -73.6% (active) | -77.6% (active) | -67.5% (active) | -95.9% (active) | -16.5% (active) | – | -63.8% (active) | 20.1% | 11.8% | -99.5% (active)
